The values that follow come from PMC5540273 (PLoS ONE, 2017).

Where “and” joins values, the source holds several entries; their conditions need not be identical. Equal entries are not always repeated. Where two headings read alike, the source gives them in different places.

Experiment [1] has as its system BTK. To be noted: concentration: 1 μM, replicates: in singlicate, n = 1.
In experiment [2] the test system is BUB1. The note with it: concentration: 1 μM, replicates: in singlicate, n = 1.
The subject of experiment [3] is CAMK1B. To be noted: concentration: 1 μM, replicates: in singlicate, n = 1.
Experiment [4] deals with CAMK1D. To be noted: concentration: 1 μM, replicates: in singlicate, n = 1.
Experiment [5] concerns CAMK1. The note with it: concentration: 1 μM, replicates: in singlicate, n = 1.
The subject of experiment [6] is CAMK2G. The note with it: concentration: 1 μM, replicates: in singlicate, n = 1.
The subject of experiment [7] is CDC2L2. The note with it: concentration: 1 μM, replicates: in singlicate, n = 1.
In experiment [8] the test system is T1, CDC2L5.
T1 construct: gene CDK13
The note with it: concentration: 1 μM, replicates: in singlicate, n = 1.

Experiment [9] relates to T2, CDK11.
T2 construct: gene CDK19
To be noted: concentration: 1 μM, replicates: in singlicate, n = 1.

Experiment [10] relates to BRSK1. To be noted: concentration: 1 μM, replicates: in singlicate; n = 1.
Experiment [11] relates to BRSK2. The note with it: concentration: 1 μM, replicates: in singlicate; n = 1.
Experiment [12] has as its system CAMK1G. To be noted: concentration: 1 μM, replicates: in singlicate; n = 1.
The test system of experiment [13] is CAMK2A. The note with it: concentration: 1 μM, replicates: in singlicate; n = 1.
Experiment [14] has as its system CAMK2B. To be noted: concentration: 1 μM, replicates: in singlicate; n = 1.
The test system of experiment [15] is CAMK2D. To be noted: concentration: 1 μM, replicates: in singlicate; n = 1.
Experiment [16] relates to CAMK4. The note with it: concentration: 1 μM, replicates: in singlicate; n = 1.
In experiment [17] the test system is CAMKK1. The note with it: concentration: 1 μM, replicates: in singlicate; n = 1.
Experiment [18] relates to CAMKK2. The note with it: concentration: 1 μM, replicates: in singlicate; n = 1.
Experiment [19] has as its system CASK. To be noted: concentration: 1 μM, replicates: in singlicate; n = 1.
The subject of experiment [20] is T3, CDC2L1.
T3 construct: gene CDK11B
The note with it: concentration: 1 μM, replicates: in singlicate; n = 1.
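Further: KINOMEscan kinase panel screen.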

Take `COc1ccc(-c2nc3n(c2-c2ccncc2)CCC3)cc1` [SKF-104493]: the “%Inh” value in experiment [1] (1 µM) is 14% and 0%; in experiment [2] (1 µM), 67% and 78%; in experiment [3] (1 µM) it was 0% and 26%; in experiment [4] (1 µM), 12% and 7%; in [5] (1 µM), 0% and 7%; in experiment [6] (1 µM) it was 0% and 2%. Also, the “%Inh” value is 6% and 13% in [7] (1 µM); 18% and 0% in experiment [8] (1 µM); 5% and 7% in [9] (1 µM).

`CC(C)(C)OC(=O)NC1CCCN(c2cc(-c3ccc4c(N)n[nH]c4c3)nc(N)n2)C1` (stereo not drawn) [GSK2286096]: the “%Inh” value worked out at 0% in [10]; 0% in [11]; 0% in experiment [1]; 0% in experiment [2]; 25% in experiment [3]; 21% in [4]. Also, the “%Inh” value in experiment [12] is recorded as 11%; in experiment [5], 16%; in experiment [13] it was 0%; in experiment [14], 0%; in experiment [15], 16%; in experiment [6], 18%. Also, the “%Inh” value in [16] is 0%; in experiment [17] it was 0%; in [18], 32%; in experiment [19] it was 2%; in experiment [20], 8%; in experiment [7], 0%. Moreover, the “%Inh” value was determined as 0% in experiment [8] and 38% in experiment [9].

Take `Cl.O=S(=O)(c1cccc(F)c1)c1ccc(Nc2ncnc3cc(Br)sc23)cc1Cl` [GSK306886]: the “%Inh” value in experiment [10] is on record as 0%; in experiment [11] it was 0%; in experiment [1], 0%; in experiment [2], 0%; in experiment [3] it was 38%; in [4], 10%. Moreover, the “%Inh” value in experiment [12] was 0%; in experiment [5] it was 2%; in experiment [13], 0%; in [14], 0%; in experiment [15] it was 9%; in [6] it was 0%. Further, the “%Inh” value came out at 0% in experiment [16]; 0% in experiment [17]; 20% in experiment [18]; 47% in experiment [19]; 3% in experiment [20]; 20% in [7]. Further, the “%Inh” value in experiment [8] and in [9] was 0% each time.

As for `Nc1nc(-c2cccnc2)c(-c2ccnc3ccccc23)s1` [GW684083], the “%Inh” value in experiment [10] was 10%; in experiment [11], 0%; in [1] it was 8%; in experiment [2], 58%; in experiment [3], 0%; in experiment [4], 6%. The “%Inh” value in experiment [12] is 0%; in experiment [5], 8%; in experiment [13], 0%; in experiment [14], 0%; in experiment [15], 2%; in experiment [6] it was 27%. Further, the “%Inh” value in experiment [16] is 0%; in [17], 0%; in experiment [18], 19%; in experiment [19] it was 14%; in [20], 0%; in experiment [7], 12%. Further, the figures for the “%Inh” value in experiment [8] and in experiment [9] were 0% and 8%, respectively.

On to `CCn1c(-c2ccncc2)nc2cnccc21` [SB-735216], for which the “%Inh” value is recorded as 0% in [10]; 0% in [11]; 28% in [1]; 15% in [2]; 45% in experiment [3]; 6% in experiment [4]. In addition, the “%Inh” value in experiment [12], in experiment [5], in [13], in experiment [14], in experiment [15] and in experiment [6] was 0% throughout. Moreover, the “%Inh” value in experiment [16] is given as 0%; in [17], 0%; in experiment [18], 4%; in experiment [19] it was 5%; in experiment [20] it was 9%; in experiment [7], 0%. The “%Inh” value is reported as 28% in experiment [8] and 18% in experiment [9].

With `Clc1cccc(-c2nc(Nc3ccncc3)c3ccccc3n2)c1` [GW873004], the “%Inh” value in [10] worked out at 1%; in experiment [11], 23%; in [1], 0%; in [2], 31%; in experiment [3], 0%; in [4], 0%. Besides, the “%Inh” value in [12] came out at 0%; in experiment [5], 0%; in experiment [13], 1%; in experiment [14], 4%; in [15], 0%; in [6], 0%. Further, the “%Inh” value in experiment [16] is recorded as 27%; in experiment [17], 11%; in [18], 0%; in [19], 0%; in experiment [20], 0%; in experiment [7], 7%. For the same compound, the “%Inh” value in experiment [8] amounted to 15%; in [9], 2%.

As for `CSc1ccc(NC2=C(c3ccccc3Cl)C(=O)NC2=O)cc1` [SB-342411], the “%Inh” value in experiment [10] is 0%; in experiment [11], 12%; in experiment [1] it was 0%; in experiment [2], 0%; in [3], 0%; in experiment [4], 22%. In addition, the “%Inh” value in [12] is given as 19%; in experiment [5] it was 3%; in [13] it was 18%; in experiment [14], 13%; in [15], 28%; in experiment [6] it was 36%. Also, the “%Inh” value in experiment [16] amounted to 0%; in [17], 5%; in experiment [18], 25%; in [19], 26%; in experiment [20], 0%; in [7], 0%. Further, the “%Inh” value in experiment [8] and in experiment [9] was 0% throughout.

On to `Cc1ccc(C)c(NC(=O)NCCNc2ccnc(Nc3ccc(F)cc3)n2)c1` [GSK1379878], for which the “%Inh” value in experiment [10] was found to be 0%; in experiment [11] it was 0%; in [1], 0%; in experiment [2], 14%; in experiment [3], 28%; in experiment [4], 2%. For the same compound, the “%Inh” value in experiment [12] came out at 62%; in experiment [5] it was 5%; in experiment [13], 0%; in experiment [14] it was 0%; in experiment [15], 18%; in [6], 21%. Moreover, the “%Inh” value in experiment [16] is recorded as 0%; in experiment [17] it was 0%; in [18], 2%; in experiment [19], 0%; in [20], 0%; in experiment [7], 17%. Besides, the “%Inh” value in [8] was determined as 0%; in experiment [9] it was 6%.

With `Cc1ccc(NC(=O)c2cccc(C#N)c2)cc1-c1ccc(C(=O)Nc2ccncc2)cc1` [GSK1398463], the “%Inh” value in experiment [10] was 15%; in experiment [11] it was 0%; in experiment [1], 0%; in [2], 27%; in experiment [3] it was 0%; in experiment [4] it was 42%. The “%Inh” value in experiment [12] was 67%; in [5], 49%; in experiment [13], 7%; in experiment [14], 6%; in experiment [15], 49%; in experiment [6], 26%. Moreover, the “%Inh” value is reported as 0% in experiment [16]; 15% in experiment [17]; 2% in experiment [18]; 7% in experiment [19]; 0% in experiment [20]; 14% in experiment [7]. The “%Inh” value in [8] came out at 0%; in experiment [9], 5%.

In the case of `CSc1nn2c(=O)cc(N3CCOCC3)nc2n1Cc1cccc(Cl)c1Cl` [GSK2347225], the “%Inh” value in experiment [10] amounted to 0%; in experiment [11] it was 0%; in [1] it was 0%; in experiment [2], 0%; in experiment [3], 0%; in [4], 8%. Moreover, the “%Inh” value was determined as 17% in experiment [12]; 0% in [5]; 0% in [13]; 0% in [14]; 21% in experiment [15]; 25% in experiment [6]. For the same compound, the “%Inh” value worked out at 0% in experiment [16]; 13% in [17]; 23% in experiment [18]; 2% in experiment [19]; 0% in experiment [20]; 9% in experiment [7]. Besides, the “%Inh” value is given as 0% in experiment [8] and 8% in experiment [9].
